Reference: PubChem BioAssay (NCI)
The panel holds about 79,000 compounds, 15% with a hit somewhere; the sample as a whole holds those more often. Cut-off read from the data, not from the text of the source: active = growth inhibition above about 70%; inactive = the rest.

Tests used:
[1] = NCI Yeast Anticancer Drug Screen. Data for the rad50 strain (AID 155);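 note: 0% = growth of vehicle-only cultures of the same strain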; conditions: S. cerevisiae rad50 strain growth inhibition; at 50.0 µM; stronger effect = higher value
Procedure, shortened: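 Inhibition values express reduced yeast growth in compound-treated cultures relative to vehicle-treated controls.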

[2] = NCI Yeast Anticancer Drug Screen. Data for the mec2-1 strain (AID 157); conditions: S. cerevisiae mec2-1 strain, at 50.0 µM, stronger effect = higher value
Procedure, shortened: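 Compounds were applied to mec2-1 yeast cells. Their growth was then compared with that of vehicle-treated cultures to give growth inhibition.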

[3] = NCI Yeast Anticancer Drug Screen. Data for the sgs1 mgt1 strain (AID 161);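 note: 0% = growth of cultures given vehicle only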; conditions: S. cerevisiae sgs1 mgt1 strain, at 50.0 µM, stronger effect = higher value
Procedure, shortened: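 This yeast growth screen uses a strain with defined DNA-repair lesions; compound-treated growth is compared with vehicle-treated growth.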

[4] = NCI Yeast Anticancer Drug Screen. Data for the cln2 rad14 strain (AID 165);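 note: 0% = growth equal to vehicle treated cultures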; conditions: S. cerevisiae cln2 rad14 strain, at 50.0 µM, stronger effect = higher value
Procedure, shortened: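 Strain: cln2 rad14 yeast, altered in cell cycle control and DNA damage repair. Read-out: growth inhibition vs vehicle.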

[5] = NCI Yeast Anticancer Drug Screen. Data for the bub3 strain (AID 167); conditions: S. cerevisiae bub3 mutant strain, at 50.0 µM, stronger effect = higher value
Procedure, shortened: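 Steps: expose the mutant yeast strain to compound; grow alongside vehicle-treated cultures; measure growth; express inhibition against the vehicle cultures.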

[6] = NCI Yeast Anticancer Drug Screen. Data for the mlh1 rad18 strain (AID 175); conditions: S. cerevisiae mlh1 rad18 strain growth inhibition; at 50.0 µM; stronger effect = higher value
Procedure, shortened: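 A repair-deficient yeast strain is exposed to test compound, and growth is scored relative to vehicle-treated controls.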

Measured: growth inhibition

Nc1nc(-c2ccc([N+](=O)[O-])cc2)cc(-c2cc(-c3ccc([N+](=O)[O-])cc3)nc(N)n2)n1
inactive: [1] 5.05% | [2] 6.7% | [3] -9.8% | [4] 14.7% | [5] -17.4% | [6] 6.6%

CCCCOC(=O)c1ccc(OC(=O)Nc2ccccc2)cc1
inactive: [1] 11.2% | [2] 6% | [3] 11.4% | [4] 7.7% | [5] 17.6% | [6] 3.7%

C=CCOc1cc2c(cc1C(C)c1ccc(OC)c(OC)c1)OCO2 (stereo not given)
inactive: [1] 32.9% | [2] -3.2% | [3] 17.3% | [4] 18.4% | [5] 6.25% | [6] 49.2%

Cc1c(C(=O)C/C(=N\O)C(=O)Nc2cc(Cl)c(Cl)cc2Cl)[n+](=O)c2ccccc2n1[O-]
inactive: [1] 21.8% | [2] 14.3% | [3] 22.1% | [4] 14.7% | [5] 21.4% | [6] 32.4%

S=C(SCc1c(Cl)cccc1Cl)N1CCSCC1
inactive: [1] -13.9% | [2] -14.2% | [3] 23.1% | [4] -6.85% | [5] 53% | [6] 0.6%

CC(=O)OCC1Cn2c(c(-c3ccccc3)c(=O)[nH]c2=S)O1 (stereo not given)
inactive: [1] -9.15% | [2] 14.5% | [3] 5.95% | [4] -1.95% | [5] -6.35% | [6] 8.25%

O=C1NN=C(C2CCCCC2)C12CCCCC2
inactive: [1] 8.05% | [2] -2.85% | [3] 1.3% | [4] 2.85% | [5] 5.45% | [6] -8.4%

CCCOC(=O)/C=C/c1ccc(OC)cc1
inactive: [1] -10.7% | [2] -18.9% | [3] -16.1% | [4] -12.2% | [5] -14.4% | [6] -27.4%

CCOC(=O)c1cc(C=O)nc2c(Cl)cc(Cl)cc12
inactive: [1] 18.7% | [2] 6.25% | [3] 22.4% | [4] 5.9% | [5] 3.8% | [6] 17.6%

N#C/C(=N\NC(=O)c1cccs1)c1ccccc1Cl
inactive: [1] -5.65% | [2] 1.2% | [3] 8% | [4] -33.1% | [5] 9.7% | [6] 3.45%

Nc1c(O)cccc1C(=O)O
inactive: [1] -16.2% | [2] -9.9% | [3] -4.45% | [4] 3.95% | [5] 5.1% | [6] -28.7%

CC(=O)NC(Cc1ccc(OC(C)=O)c(OC(C)=O)c1)C(C)=O (stereo not given)
inactive: [1] -10.4% | [2] 9.7% | [3] -0.7% | [4] -8.3% | [5] -10.6% | [6] 6%

O=S1(=O)CC(N2CCCCC2)C2=C(O1)c1ccccc1N(c1ccccc1)C2 (stereo not given)
inactive: [1] 1.8% | [2] -16.9% | [3] -11.1% | [4] 16.9% | [5] -0.4% | [6] -26.1%

CN(C)CCOC(=O)C(C)(C)Sc1ccc(Cl)cc1
inactive: [1] 11.1% | [2] 23.3% | [3] 26.4% | [4] -5.35% | [5] 0.4% | [6] 25.5%

CC1(C)CC2(C)NCCN2C(=S)N1 (stereo not given)
inactive: [1] 3.25% | [2] 2.3% | [3] 15.8% | [4] 12.2% | [5] -5.45% | [6] -7.8%

O=C(Nc1ccc(Cl)cc1)c1cc2c(cc1Cl)Sc1nccn1S2(=O)=O
inactive: [1] -4.85% | [2] -11.7% | [3] -1.65% | [4] -25.4% | [5] 2.35% | [6] 16.9%

O=C1NC(=O)N2CC(CI)OC2C1c1ccccc1 (stereo not given)
inactive: [1] 0.25% | [2] 12.8% | [3] 10.2% | [4] 6.55% | [5] -6.6% | [6] 11.4%

CCc1nc(N)nc(N)c1-c1ccc2nnn(O)c2c1
inactive: [1] -11.8% | [2] -7.45% | [3] -4.8% | [4] -40% | [5] 0% | [6] -3.1%

c1ccc(CC2NCCc3c2[nH]c2ccccc32)cc1 (stereo not given)
inactive: [1] -14.2% | [2] 2.9% | [3] -5.05% | [4] -6.2% | [5] -11.9% | [6] 1.5%

CCN(CC)CCCC(C)Nc1c2ccc(Cl)cc2nc2c(Cl)cc(Cl)cc12 (stereo not given)
inactive: [1] -8.55% | [2] 4.75% | [3] 2.5% | [4] 23.6% | [5] 28.3% | [6] -8.85%
